Bioassay records from PubChem.
A selection: hits, their analogues and other compounds. The true share with any hit is near 1.6%.
KCNQ2 block – blocks the rat KCNQ2 potassium channel. CHO-K1 KCNQ2, FluxOR thallium flux, 20 min; active compounds read low. B-score at 10 µM. 310,000 tested, 1.1% active. AID 2156;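 active means fluorescence ratio B-score at most minus 3 library SDs, with starting brightness B-score within 2 library SDs, cut at about -5.5 in these data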
KCNQ2 enhance – KCNQ2 (rat) channel potentiation | O88943 | CHO-K1 KCNQ2, FluxOR thallium flux fluorescence; active compounds read high | B-score at 10 µM | 310,000 tested, 0.54% active | AID 2239;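 active means fluorescence ratio B-score at least 3 SD of library B-scores, with initial fluorescence B-score within 3 of them, cut at about 5.3 in these data; same plate scores as AID 2156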;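 further: B-score of peak minus minimum over baseline fluorescence ratio after K+ and Tl+ stimulus; positive B-score means potentiation of KCNQ2 with more thallium influx and brighter signal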
Kir21 conf inh – confirmation of mouse Kir2.1 potassium channel inhibitors | shares compounds with KCNQ2 enhance | Kir2.1-expressing cells, FluxOR thallium flux fluorescence; active compounds read low | Tl flux remaining, % of negative control (active compounds read low), % at 10 µM | 2,300 tested, 41% active;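 active means Primary-screen hit whose thallium flux fell at least 3 control SD below untreated wells in both duplicates, with normal baseline fluorescence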
Target sequence (P35561 whole entry, looked up): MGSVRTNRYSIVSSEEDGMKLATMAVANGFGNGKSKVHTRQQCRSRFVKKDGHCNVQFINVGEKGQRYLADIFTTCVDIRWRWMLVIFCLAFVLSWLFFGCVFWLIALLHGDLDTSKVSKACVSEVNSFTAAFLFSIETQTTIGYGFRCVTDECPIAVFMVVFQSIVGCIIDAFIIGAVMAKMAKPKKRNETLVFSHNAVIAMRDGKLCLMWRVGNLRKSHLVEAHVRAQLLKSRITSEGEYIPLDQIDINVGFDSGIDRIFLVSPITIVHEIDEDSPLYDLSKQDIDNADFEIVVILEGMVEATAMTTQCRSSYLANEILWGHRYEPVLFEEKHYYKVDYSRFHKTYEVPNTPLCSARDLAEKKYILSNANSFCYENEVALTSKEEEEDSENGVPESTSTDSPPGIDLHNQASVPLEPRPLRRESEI
HEK293 ctr – counter-screen for Kir2.1 inhibitors: effect in parental HEK293 cells; shares compounds with KCNQ2 enhance; FluxOR thallium flux fluorescence; 0% = unstimulated blank wells; FluxOR signal as % of negative control (100 = no effect), % at 10 µM; 2,300 tested, 19% active; AID 2105;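 active means dye signal at least 3 control SD above or below untreated wells in both duplicates, raw fluorescence within 3, either direction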;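 further: percent is based on the flux ratio of peak minus minimum fluorescence over baseline F0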
CHO-K1 ctr – counter-screen for KCNQ2 potentiators: effect in parental CHO-K1 cells. shares compounds with KCNQ2 enhance. FluxOR thallium flux fluorescence; zero = vehicle mean+3SD, 100% = vehicle-minus-blank window. activity increase over 3SD of controls, % at 10 µM. 1,200 tested, 43% active. AID 2282;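 active means signal rise of at least 3 SD above the untreated control mean, in both duplicate wells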;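 further: counter screen of KCNQ2 potentiator hits so any rise reflects channel-independent effects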
KCNQ1 sel pot – human KCNQ1 counter-target activity of KCNQ2 potentiators | shares compounds with KCNQ2 enhance | CHO KCNQ1 stable, FluxOR thallium flux fluorescence; beyond 3SD, as % of vehicle-control signal | activation over 3SD threshold, % at 10 µM | 1,200 tested, 28% active;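 active means fluorescence ratio rise of at least 3 SD of vehicle wells above their mean, in both replicate wells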
KCNQ2 pot confirm – rat KCNQ2 channel potentiator confirmation; 1,200 tested, 68% active; CHO-KCNQ2 cells, FluxOR thallium flux fluorescence; AID 2287; potentiation, less the hit threshold, % at 10 µM; shares compounds with KCNQ2 enhance;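 active means fluorescence ratio rising 3 SD or more over the vehicle control mean in both replicates, plus primary screen hit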;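 further: peak minus minimum thallium fluorescence divided by baseline after K/Tl stimulus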
Kir2-1 sel – selectivity of KCNQ2 potentiators: effect on mouse Kir2.1; shares compounds with KCNQ2 enhance; HEK293 Kir2.1, FluxOR thallium flux fluorescence; activity over 3SD threshold, % at 10 µM; 1,200 tested, 2% active;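 active means fluorescence ratio rise of at least 3 SD above the vehicle-control mean, seen in both replicates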
KCNQ2 W236L pot – rat KCNQ2 W236L mutant potentiation by KCNQ2 potentiators; CHO KCNQ2-W236L, automated patch clamp current; AID 2558; shares compounds with KCNQ2 enhance; current increase over 3SD of negative controls (%), active compounds read high, % at 25 µM; 940 tested, 10% active;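 active means current increase at least 3 SD of the untreated controls above them in both duplicate recordings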
A number is an active result; n = inactive; x = no result given.

SMILES | KCNQ2 block | KCNQ2 enhance | Kir21 conf inh | HEK293 ctr | others
COc1cccc(OCC(O)CN2CCN(c3ccccn3)CC2)c1 (configuration not stated) | n | n | x | x
CCOC(=O)C1=C(COC(=O)c2cc(Br)c(Br)s2)NC(=O)NC1C (configuration not stated) | n | n | x | x
COc1ccccc1NC(=O)C(=O)NNC(=O)COc1ccc2ccccc2c1 | n | 23 | n | n | CHO-K1 ctr=41;KCNQ1 sel pot=n;KCNQ2 pot confirm=28;Kir2-1 sel=n;KCNQ2 W236L pot=n
COCCNC(=O)c1ccccc1NC(=O)c1ccccc1SC | n | n | x | x
C/C(=N\Nc1nncc2ccccc12)c1ccc(C(C)(C)C)cc1 | n | 5.94 | n | n | CHO-K1 ctr=65.2;KCNQ1 sel pot=n;KCNQ2 pot confirm=n;Kir2-1 sel=n
Cc1ccc(Nc2nc(-c3cccs3)cs2)nc1 | n | n | n | n
N#Cc1ccccc1NC(=O)CN(Cc1ccccc1)Cc1ccccc1 | n | x | x | x
O=C1CC(N2CCSCC2)C(=O)N1c1cccc(Cl)c1 (configuration not stated) | n | n | x | x
Cc1cccc(NC(=O)NCc2ccc3c(c2)OCO3)c1 | n | 11 | n | n | CHO-K1 ctr=4.1;KCNQ1 sel pot=n;KCNQ2 pot confirm=20;Kir2-1 sel=n;KCNQ2 W236L pot=n
CN1CCCN(Cc2ccccc2Br)CC1 | n | x | x | x
Cc1cc(NC(=O)CNCC(c2ccccc2)N(C)C)c([N+](=O)[O-])cc1C (configuration not stated) | n | x | x | x
S=c1[nH]nc(-c2ccncc2)n1/N=C/c1cn(-c2ccccc2)nc1-c1ccccc1 | n | x | x | x
CCCn1c(NCc2ccc3c(c2)OCO3)nc2ccccc21 | n | x | x | x
COc1cc(CN(C)C(C)C(=O)Nc2ccc([N+](=O)[O-])cc2Cl)ccc1OC(F)F (configuration not stated) | n | x | x | x
O=c1c2[nH]c3ccccc3c2ncn1CCC1=CCCCC1 | n | x | x | x
Fc1cc(F)c2nc(N3CCCC3)sc2c1 | n | n | x | x
Cc1cc(NC(=O)c2cc(-c3ccc(OC(C)C)cc3)nc3ccccc23)no1 | n | x | x | x
Cc1ccccc1NC(=O)C(C)c1cccc(C(=O)c2ccccc2)c1 (configuration not stated) | n | n | n | n | CHO-K1 ctr=117;KCNQ1 sel pot=13;KCNQ2 pot confirm=16;Kir2-1 sel=n;KCNQ2 W236L pot=n
CCOC(=O)c1ccc(NC(=O)C(C)NS(=O)(=O)c2ccc(OC)cc2)cc1 (configuration not stated) | n | 5.8 | n | n | CHO-K1 ctr=34;KCNQ1 sel pot=n;KCNQ2 pot confirm=n;Kir2-1 sel=n
COC(=O)c1c(NS(=O)(=O)c2ccc3ccccc3c2)sc2c1CCCC2 | n | 6.43 | n | n | CHO-K1 ctr=n;KCNQ1 sel pot=n;KCNQ2 pot confirm=n;Kir2-1 sel=n
CSC(=S)N/N=C/c1ccccc1 | n | 9.3 | n | 218% | CHO-K1 ctr=n;KCNQ1 sel pot=9.4;KCNQ2 pot confirm=7.4;Kir2-1 sel=n;KCNQ2 W236L pot=n
O=S(=O)(N1CCCCC1)N1CCN(CC(O)COc2ccc3cc(Br)ccc3c2)CC1 (configuration not stated) | n | n | x | x
COc1ccc(C(=O)NNC2=C(C(=O)C(F)(F)F)CCC2)cc1 | n | 5.54 | n | n | CHO-K1 ctr=14.1;KCNQ1 sel pot=31.8;KCNQ2 pot confirm=6.0;Kir2-1 sel=n;KCNQ2 W236L pot=n
CSc1nc(C)cc(Oc2ccccc2)n1 | n | x | x | x
N#Cc1nc(Cc2cccc3ccccc23)oc1NCCCN1CCOCC1 | n | x | 52.0% | n
SMILES | KCNQ2 block | KCNQ2 enhance | Kir21 conf inh | HEK293 ctr | others
O=C(CCCCl)NC(=S)Nc1cc(C(F)(F)F)ccc1N1CCOCC1 | n | n | x | x
Cc1cc(C)nc(NC2=NCCN2C(=S)Nc2ccc(C)c(C)c2)n1 | n | x | x | x
CCOC(=O)c1nnn(-c2nonc2N)c1CSc1ccccc1 | n | n | x | x
COc1cc(C2=NOC(C(=O)N3CCN(c4ccc(F)cc4)CC3)C2)cc(OC)c1OC (configuration not stated) | n | x | x | x
Cc1nc(CNC(=O)CC2C(=O)NCCN2Cc2ccc(F)cc2)cs1 (configuration not stated) | n | x | x | x
O=C(CSc1ccc(Br)cc1)NCC(c1cccs1)N1CCOCC1 (configuration not stated) | n | 6.81 | x | x | CHO-K1 ctr=n;KCNQ1 sel pot=n;KCNQ2 pot confirm=7.9;Kir2-1 sel=n;KCNQ2 W236L pot=n
NCCOc1ccc(C23CC4CC(CC(C4)C2)C3)cc1 | n | x | x | x
COc1cc(S(=O)(=O)N(Cc2cccnc2)Cc2cccc(OC)c2OC)ccc1-n1cnnn1 | n | n | x | x
CC(C(Sc1ccccc1N)c1ccccc1)[N+](=O)[O-] (configuration not stated) | n | x | 52.0% | n
CCNc1nc(NCC)n2c(SC(C(=O)Nc3cc(C)ccc3C)c3ccccc3)nnc2n1 (configuration not stated) | n | x | x | x
CCc1nn(C(C)C(=O)N2CCN(Cc3ccccc3)CC2)c(=O)c2cc3occc3n12 (configuration not stated) | n | x | x | x
COc1cc2[nH]c(=O)n(CCC(=O)NCCCN3CCN(c4ccccc4F)CC3)c(=O)c2cc1OC | n | n | x | x
O=c1[nH]c2ccccc2nc1/C=C/c1ccc(Cl)cc1 | n | x | x | x
COC(=O)c1ccccc1C(=O)N(Cc1cccnc1)CC1CCCN(C2CCCCC2)C1 (configuration not stated) | n | x | x | x
CCOC(=O)Cn1c(=NC(=O)CSC(C)=O)sc2cc(OC)ccc21 | n | x | x | x
CCCCCC(=O)Cc1cc(O)cc2c1C(=O)Oc1cc(O)c(C(=O)O)c(CCCCC)c1O2 | n | 7.51 | n | n | CHO-K1 ctr=n;KCNQ1 sel pot=42.7;KCNQ2 pot confirm=8.8;Kir2-1 sel=n;KCNQ2 W236L pot=n
COC(=O)c1cc(S(=O)(=O)NCc2cc(OC)c(OC)c(OC)c2)cn1C | n | x | x | x
CCOCCOC(=O)C1=C(C)NC2=C(C(=O)CC(c3cccs3)C2)C1c1ccsc1 (configuration not stated) | n | x | x | x
COc1ccc(-c2cc(C(=O)N3CCN(C(c4ccccc4)c4ccccc4)CC3)no2)cc1 | n | x | x | x
CC(C)CC(C(=O)NC1CCCCC1)N(Cc1cccs1)C(=O)c1snc(C(N)=O)c1N (configuration not stated) | n | x | x | x
O=C(Oc1cccc(OC(=O)c2ccco2)c1)c1ccco1 | n | n | 51.0% | n
O=C(NNC1=C(C(=O)C(F)(F)F)CCC1)c1ccc(Cl)cc1 | n | 7.78 | n | n | CHO-K1 ctr=18.3;KCNQ1 sel pot=n;KCNQ2 pot confirm=4.8;Kir2-1 sel=n;KCNQ2 W236L pot=n
COC(=O)c1cc(S(=O)(=O)NCC2CCN(Cc3cccc(Cl)c3)CC2)c[nH]1 | n | x | x | x
O=S(=O)(NCC1CCCO1)c1ccc(S(=O)(=O)N(Cc2ccc(F)cc2)Cc2ccco2)cc1 (configuration not stated) | n | n | x | x
COc1ccc(CCN(Cc2cc3cccc(C)c3n3nnnc23)C(=O)c2ccncc2)cc1OC | n | x | x | x
CCCn1c(=O)c(C(=O)NNC(=O)c2ccccc2Cl)c(O)c2ccccc21 | n | x | x | x
S=C(NCc1ccccc1)Nc1ccc(Cl)cc1 | n | n | x | x
Cc1ccc(-c2cnn3c(N4CCOCC4)cc(C)nc23)cc1 | n | x | x | x
Cc1ccsc1/C=N/Nc1ccc(F)cc1F | n | x | x | x
